PME-1 Maybridge: inhibitors of human PME-1 in Maybridge library. recombinant PME-1, FP-Rh probe fluorescence polarization. inhibition, % at 9 µM. hit rate 0.5% among 16,000. AID 2291; in the data active means inhibition above about 30%
luminol inh ctr: luminol signal inhibition, Nox1 inhibitor counter-screen | HRP/luminol/H2O2 chemiluminescence counterscreen | inhibition, % at 6.7 µM | hit rate 0.4% among 16,000 | AID 1823; further: reference of the scale not given here
NOTCH agonist: agonists of NOTCH signaling. NOTCH signaling luciferase reporter cells, luminescence. activation, % at 2.5 µM. hit rate 0.4% among 15,000. AID 434982; in the data active means activation above about 2.2%
Nox1 inhibitor: inhibitors of human NADPH oxidase 1 (Nox1); Q9Y5S8; HT29 cells, luminol chemiluminescence ROS; inhibition, % at 6.7 µM; hit rate 0.81% among 16,000
rat GALR2 ag: GALR2 (rat) receptor agonism; O08726; cell-based GALR2 agonist screen; activation, % at 10 µM; hit rate 0.5% among 16,000; in the data active means activation above about 15%
The depositor's hits bear a star; nt = not tested or not shown. An excerpt weighted towards active compounds, which were near 2.5% of everything screened. Unless noted, no stated cut-off is given here; in the data, active means inhibition above about 75%; inactive means the rest.

SMILES	PME-1 Maybridge	luminol inh ctr	NOTCH agonist	Nox1 inhibitor	rat GALR2 ag
COc1ccc2nonc2c1	-1.8	0.7	-1.0	-44.9	139.0*
COc1ccc(SCCC(=O)NNS(=O)(=O)c2cccs2)cc1	-0.1	15.5	-0.4	-11.1	-5.0
c1cncc(-c2n[nH]c(-c3ccncc3)n2)c1	-6.4	2.7	-0.5	-76.5	-4.4
COc1ccc(C(=O)c2ccc(F)cc2)cc1	-1.3	0.5	-0.6	-57.8	-0.3
COc1cc(C(=O)Oc2ccc(Cl)cc2Cl)cc(OC)c1OC	-0.4	-8.8	-0.3	-2.9	-4.4
CS(=O)(=O)Nc1ccc(/C(N)=N/OC(=O)c2ccccc2Cl)cc1	-5.9	-6.3	0.3	-9.5	-2.8
O=[N+]([O-])c1cc(C(F)(F)F)cc([N+](=O)[O-])c1O/N=C1\CSCc2ccccc21	-2.5	6.7	0.2	-37.6	40.0*
O=[N+]([O-])c1cc(-c2nc(-c3ccccn3)no2)cs1	6.4	-5.2	-1.1	1.2	-8.9
C=CCn1c(CSc2ccccc2[N+](=O)[O-])n[nH]c1=S	-4.7	80.1*	-0.5	0.0	-6.8
Cc1cc(NC(=O)c2cc(C)oc2C)n(C)n1	2.2	0.4	0.0	-27.3	-5.2
Cc1cc(Br)c(NC(=S)NNCCC#N)c(Br)c1	-1.3	-2.2	-0.1	-4.9	0.5
CS(=O)(=O)/C(C#N)=C/c1cccn1S(=O)(=O)c1ccccc1	31.2*	-3.2	-0.3	-7.4	-4.0
FC(F)(F)c1cc(-c2cccs2)nc2cc(-c3cccs3)nn12	3.5	-3.7	0.2	-13.1	30.2*
CN(C)Nc1ccc([N+](=O)[O-])c(NN(C)C)c1C#N	2.4	62.6	-0.5	81.0*	-4.9
c1ccc(-c2nsc(-n3ccc(-c4cccs4)n3)n2)cc1	-3.8	-2.8	0.3	-3.7	19.9*
Nc1cc(S(=O)(=O)O)c(N)c2c1C(=O)c1ccccc1C2=O	98.6*	-16.4	nt	0.4	-7.9
CN(C)n1cccc1/C=C(\C#N)S(C)(=O)=O	-0.5	1.6	-0.2	4.8	-3.6
S=C(N/N=C/c1ccco1)NC1CC2CCC1C2 (stereo unspecified)	-2.4	4.7	-0.5	-7.0	-0.6
c1ccc(COc2ccc(CCC3OCCO3)cc2)cc1	-2.4	2.4	0.1	-57.1	15.0*
N#CCCN(Cc1cccs1)C(=O)Nc1cccc(C(F)(F)F)c1	1.7	-0.2	-0.6	-55.4	41.9*
CCN(CC)c1ccc(NC(=O)C2CCCCC2)c(N(CC)CC)n1	1.9	5.3	-0.1	75.0*	-11.4
CCOC(=O)CSC(=NCc1ccccc1)NNC(=O)c1c(C)nc2cc(C)ccn12	3.0	-8.1	-0.2	-17.5	-4.9
C=CCn1c(-c2ccccc2)n[nH]c1=S	2.1	97.4*	1.0	24.2	-5.3
Cc1csc(SCC(=O)NNS(=O)(=O)c2cc(C(F)(F)F)cc(C(F)(F)F)c2)n1	-3.2	2.1	-0.9	-38.4	-3.4
CN(C)/C=C/C=C/C=C/C(=O)c1ccc(Br)cc1	-6.1	1.4	-0.4	-54.7	-8.9
COc1cc(NC(=O)Nc2ccc(Cl)cc2)c(-n2c(C)ccc2C)cc1OC	73.8*	3.8	-0.9	-2.8	-3.8
O=C(CSc1ccc(C(F)(F)F)cn1)Nc1ccc2c(c1)OCCO2	6.0	-0.2	-0.4	20.8	-5.6
CC1=NNC(=O)C1Oc1ccc(Cl)cc1Cl (stereo unspecified)	7.2	-3.8	-0.2	36.7	-3.0
Cc1ccc(OS(=O)(=O)c2c(Cl)sc(Cl)c2Br)c([N+](=O)[O-])n1	40.2*	-3.5	-0.7	11.7	-6.5
